According to PubChem BioAssay AID651742 (Broad Institute, 2012):
The whole screen tested about 5,600 compounds, of which about 780 (14%) were called active. About 3% were inconclusive and are not listed. A selection follows. A number with no mark means an inactive call.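 The calls were made as follows: active = mean signal decrease across replicates above about 35% based on untreated-well scatter, with enough replicates individually passing (limit read from the data); inconclusive = no rule stated though some were filed; inactive = the rest.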

Assay: cytotoxicity in mouse NIH/3T3 fibroblasts, confirmation, cytotoxicity control for T. cruzi proliferation inhibitor project, cell-based, cherry-pick, single point (AID 651742);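 also: 0% = median of neutral control wells and 100% = median of positive control wells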
Settings: NIH/3T3 viability, CellTiter-Glo ATP luminescence, 90 h; at 8.35 µM; stronger effect = higher value

Row | Structure (SMILES) | cytotoxicity (signal decrease)
1 | C/C=C/c1ccc([C@H]2[C@H](CO)N3CCCCN(C(=O)Cc4ccncc4)C[C@@H]23)cc1 | 11.1%
2 | COc1ccc(C#Cc2ccc([C@H]3[C@H](CO)N4CCCCN(C(=O)Cc5ccccc5)C[C@@H]34)cc2)cc1 | 58.2% (active)
3 | O=C(Cc1ccccn1)N1CCCCN2[C@@H](CO)[C@@H](c3ccc(C#Cc4ccccc4)cc3)[C@@H]2C1 | 33.5%
4 | O=C(Cc1cccnc1)N1CCCCN2[C@@H](CO)[C@H](c3ccc(C#CC4CCCC4)cc3)[C@@H]2C1 | 23.3%
5 | COc1ccc(-c2ccc([C@H]3[C@H](CO)N4CCCCN(C(=O)Cc5ccncc5)C[C@@H]34)cc2)cc1 | 17.6%
